Test results from PubChem BioAssay AID1159506 (National Center for Advancing Translational Sciences (NCATS), 2015).
The full ranking holds about 59,000 sequences; the median of the read-out is about -0.00055, and the lowest 2% start at about -2. Only a selection was taken, and the lowest values are over-represented in it overall.

Assay: Identification of proteins required for the processing of the EWS-FLI1 nascent transcript;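 also: robust z of luciferase light less the median z of siRNAs with the same seed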
Conditions: TC32 Ewing sarcoma NR0B1-luc vs CMV-luc (EWS-FLI1 target promoter against control promoter), 48 h; screened at 20 nM (by protocol)
Summary of the method: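 TC32 Ewing sarcoma cells carrying NR0B1-promoter or CMV-promoter luciferase reporters were reverse-transfected with single siRNAs at 20 nM, three per gene genome-wide. Luminescence was read after 48 h and normalized to non-targeting controls.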

Row | Sequence | seed-corrected z-score
1 | AUAGUAAUUCCUGGUAAAG against CYBA | -3.24
2 | UUUGUUCCAAGGCAUUCAC against CCDC129 | 1.07
3 | AUAGAAUCUAGGGAAAUAG against HBD | 1.15
4 | AUAGAUUAACCAUGUUUCC against KCNN3 | -0.34
5 | UUUGCAUCCCUCGCACUUG against MT3 | 0.331
6 | UUUCUGUCCAGGAAAUCUC against RWDD4 | -0.311
7 | AAAGCUCUUCUAAUGAUAG against CMPK2 | 1.05
8 | UUCUACUCUAGCAAUUUCC against NDC80 | -2.12
9 | UAUAGAGCUGCCGUCUCCG against ESRP2 | -0.989
10 | AUAGUACACGAUGAACUCG against RAMP3 | -0.177
11 | AUAACGAUGCUUUAUGUGG against ABHD1 | -0.139
12 | UUGGAGGACAGGUCCAAGU against TSKU | 0.336
13 | AGUACUACCAAAGAGAUGG against TBC1D23 | 0.0728
14 | ACAGUAAUCCAUAUGGAGG against GPR139 | 0.177
15 | UCAUUAGUAAUAUCGUCGG against HSP90AA1 | -0.64
16 | ACAUAUAGUAUCAUUAUGG against SLC35D2 | 0.0309
17 | UUAGUUCCUGGGUAUCUGC against SNAP47 | 1.17
18 | UCAAUUGAUUCCUCAAUUC against MCM6 | 0.575
19 | AUCUGAGUGGAAAAAGUCC against AHNAK2 | 0.0875
20 | UCUCUUUAAAGACUCCUCC against LPO | 0.133
21 | AAAUGAUCUGGUUUCCUUC against OLFML1 | -0.829
22 | UGUAGGAUCUGUCUCCAGG against LOC728587 | -0.669

Row | Sequence | seed-corrected z-score
23 | AAAACUUCACCUUAUACUC against SDF4 | -0.483
24 | UUUCUAACAUAGGAUGCCG against PRKAR1A | -0.515
25 | UCUUCGAAAGUGACCAGCA against INTS6 | -0.292
26 | UUGGAUACAAAGGAACAAC against DHX32 | -0.291
27 | AAACUGCUCGCUGUCAUUC against NCDN | -2.2
28 | ACACUGACAAAUGUUAGGC against VWDE | -2.22
29 | UAAAGUAAAGAUGUCUUCC against NPIPA1 | 0.0914
30 | UUUGAUACCUCCUUUACCC against HELB | 0.388
31 | UUUGGAGCUUGGGAAUUGC against ARHGAP27 | -0.993
32 | UUCGUCCUUAUGCUCUUUC against HOXA7 | 0.383
33 | UUCUCAGAAACUGCACGGC against SYNGR4 | 0.497
34 | UGGAGUAUGAGUCCCAUUC against MTPAP | -15.6
35 | UCUUAGUUUCCAACGAUCC against SZT2 | -0.791
36 | AGCAUCUUGACAUUCAUCU against MYL4 | -0.225
37 | AAACUUGCGAUCUCAUAUG against FBXW12 | -0.183
38 | ACAUGGCUGAUUAAUGUGG against ZNF890P | -0.143
39 | UCCAGUACCUUUUCCUUGG against LOC199882 | 0.35
40 | AAGUUGGUGAUUAAUCUCC against DERL2 | -0.311
41 | UACAGGUAGGAGUUGUCCU against PRKACG | 0.0436
42 | UGCAGUAAACAUUUCGUUG against ADAMTS9 | -0.75
43 | UUCUGUGGAAGAUUUCUGG against TOP3A | -0.163
44 | UCACUGUAUCUAAUAAAGC against FRG1JP | -0.744

Row | Sequence | seed-corrected z-score
45 | UUAUGUCUCAUGAGUCGGU against ZNF548 | -0.149
46 | AAAAGUGGAACUUCUUCUC against TTLL8 | -2.21
47 | UUCGAUCACCAUAUACUCC against KCNA3 | 0.36
48 | UUGCGUUCCACAUGUUGAC against PRDM7 | -9.3
49 | UACAGGUAAACAGGUCGUG against SKINT1L | -3.34
50 | UUUCGAUCUCUGUUAAGCC against C2orf40 | 0.448
51 | UUGGAUCCAGUUGAUAACG against EPCAM | 0.867
52 | UGAAAUUCCCGUAGAGUUC against CA11 | -0.176
53 | AUAGGAGAUCGCAUCGCCC against CACFD1 | -0.00387
54 | AAGCAUGUUGGUAACCUCG against PLA2G3 | -2.04
55 | UCUUCAAUAAUGAUCUCCU against MRI1 | 0.722
56 | AAAGUAGGACGAGAUGCCG against DDX51 | 1.06
57 | UGCUAAAAUAGUCGCAUCC against LOC727919 | -0.265
58 | UAUAGAGGAAAGCUAUGCC against ERCC6L | 0.528
59 | UCCGAUGACACCAAGAGCG against REEP5 | 0.932
60 | UUCCAUGUAAAACAAUUUC against PDE4D | 0.777
61 | AACAUCACCAAAUAGCUGG against LIMS1 | 0.191
62 | UAUGCUUUCUUGACAGCCC against KCNAB1 | -4.96
63 | UCGGUUUUCCUCAAAAUGG against SESN1 | 0.94
64 | UAACUGAUCAGACCACAAC against TUBA1A | 0.266
65 | UUUGCAUCGUGGUAUUUCC against CTCFL | 0.259
66 | UAGUUGUCACCAUCCGUGC against DSE | -2.48

Row | Sequence | seed-corrected z-score
67 | UUACGGAUCAUGUGGUCUU against SCNN1B | 0.029
68 | UUUAGAGGGACUCUUGUUU against HMGA2 | -1.74
69 | UGCCCAUCCACAUUGUCCU against REXO1 | -0.116
70 | AAGUUACCCACGUAGAUGC against SRSF1 | -1.35
71 | UUCUGUAUUCUUCAGCGUG against OR4C16 | -0.379
72 | AACUGGAUAGGAGGACUGC against HSF5 | -0.327
73 | UAGGGUCAUCGAGAGGUUC against MAML3 | -2.49
74 | AGUUGUCCAAUGCAGAUGU against ZDHHC24 | -0.264
75 | UAAGAAAUGACGUGUGCUG against PTGDR2 | 0.0522
76 | UUCACUGUCAGUCCGAUGG against COPZ1 | -3.71
77 | UCUAGGCUCAGGAAGUUCU against AP5S1 | -1.09
78 | AUUCCGACCAUGGUAAAUG against NAAA | 0.829
79 | UAAUCAUCCCGACCAACGC against P2RY10 | -0.625
80 | UCGGAGAUCAGGCUAGUGG against TMEM82 | -2.03
81 | UAGGUCUUAGGAGUCAUCU against RPL9P25 | -2.06
82 | UCUCUUAUGCAGCUUGUGG against SPTBN4 | 0.43
83 | UGAAUGGACAGUAUCUCUG against CCDC54 | -0.774
84 | UUAGGGUCCCUCAUCUUCA against LOXL4 | 0.627
85 | UCUCAGGACUUAUAGCUGG against CEACAM3 | 0.106
